# According to PubChem BioAssay (NCI):
# Compounds without any hit were thinned out: in the full panel of roughly 83,000, 20% have a hit.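 Each cell line was grown in a 96-well plate and treated with one concentration of compound for 48 hours. Values below 10 were considered active.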 A number with no mark means an inactive call. Calls of active or inactive are those of the source.
# Legend:
# Experiment in all cases: NCI-60 one-dose screen, 48 h (100 = growth as untreated, 0 = no growth, -100 = all killed)
# Conditions in all cases: 10 µM unless noted
# SK-MEL-2 melanoma = test system: SK-MEL-2 melanoma
# EKVX NSCLC = test system: EKVX NSCLC
# SN12C renal = test system: SN12C renal
# UO-31 renal = test system: UO-31 renal
# TK-10 renal = test system: TK-10 renal
# ACHN renal = test system: ACHN renal
# CAKI-1 renal = test system: CAKI-1 renal
# CCRF-CEM leukemia = test system: CCRF-CEM leukemia
# MOLT-4 leukemia = test system: MOLT-4 leukemia
# A498 renal = test system: A498 renal
Compound,growth (SK-MEL-2 melanoma),growth (EKVX NSCLC),growth (SN12C renal),growth (UO-31 renal),growth (TK-10 renal),growth (ACHN renal),growth (CAKI-1 renal),growth (CCRF-CEM leukemia),growth (MOLT-4 leukemia),growth (A498 renal)
CC(C)(C)c1ccc(C(=O)Nc2sc3c(c2C(N)=O)CCC(=O)C3)cc1,2.34% (active),5.58% (active),-1.37% (active),-99.6% (active),-33.9% (active),-98.6% (active),-74.9% (active),1.49% (active),4.19% (active),
c1ccc([P+](CCCc2n(Cc3ccc4ccccc4c3)c3ccccc3[n+]2Cc2ccc3ccccc3c2)(c2ccccc2)c2ccccc2)cc1,100%,59.4%,55%,61.2%,89.2%,81.4%,79.9%,43.2%,57.6%,67.2%
O=S(=O)(NCCNc1cc(-c2c(-c3cccc(O)c3)nc3sccn23)ccn1)c1ccc(Cl)cc1,79%,62.1%,52.8%,3.45% (active),84.2%,61.2%,36.1%,40.1%,33.9%,57.1%
COc1ccc(/C(C)=C(\c2ccc(Cl)cc2)c2ccc(OCCCN(C)C)cc2)cc1F,97.2%,85.4%,76%,54.2%,78.6%,76.7%,57.3%,48.2%,43.1%,80.1%
Cl.[Pt].[c-]1ccccc1-c1ccccn1.c1ccc(P(c2ccccc2)C([PH+](c2ccccc2)c2ccccc2)[PH+](c2ccccc2)c2ccccc2)cc1,-2.53% (active),10.8%,9.75% (active),-0.14% (active),21.1%,4.96% (active),-5.66% (active),14.5%,13.8%,
C=C1C(=O)O[C@H]2[C@H]1CC/C(COC(=O)/C=C\C(=O)NCc1ccc(Cn3c(=O)sn(CCCI)c3=O)cc1)=C\CC[C@@]1(C)O[C@@H]21,-64.4% (active),-58.8% (active),-90.8% (active),-100% (active),-79.3% (active),-100% (active),-78.6% (active),-21.1% (active),-30% (active),-17.6% (active)
O=C1c2ccccc2C(=O)c2cc(Cn3cc[n+](Cc4ccc5ccccc5c4)c3)ccc21,89.1%,70.9%,74.4%,82.5%,107%,108%,96.5%,71%,79.1%,98.3%
CNC(=O)c1c(NC(=O)c2ccc(C(C)(C)C)cc2)sc2c1CCC(=O)C2,-2.66% (active),14.6%,7.81% (active),-95.5% (active),40%,-45.9% (active),-14.3% (active),1.79% (active),2.3% (active),12.6%
CC(C)OC(=O)NNC(=O)c1ccncc1,84.4%,106%,100%,77.8%,103%,96%,94.4%,132%,102%,119%
Cc1nc2ccccc2c(/C=C/c2ccc(Cl)cc2)c1C(=O)/C=C/c1ccc(Cl)cc1,-13.6% (active),-11.9% (active),-61.6% (active),-86.2% (active),-6.59% (active),-90.3% (active),-33.8% (active),7.4% (active),5.06% (active),-75.5% (active)
COc1ccc(C(=O)/C=C/C23c4ccccc4C(c4ccccc42)C2C(=O)NC(=O)C23)cc1 (configuration not stated),103%,87.5%,86.9%,72.6%,114%,95.4%,90.7%,89.8%,87.3%,
Cc1ccccc1NC(=O)CN(C)C,84.8%,108%,97%,81.2%,86.8%,99.6%,103%,107%,94.2%,83.8%
Cc1nn(Cc2ccccc2)cc1C(=O)Nc1sc2c(c1C(N)=O)CCC(=O)C2,74.5%,54.9%,15.5%,11.8%,15.5%,5.29% (active),5.49% (active),9.5% (active),16.5%,108%
